Experimental data taken from PubChem BioAssay.
Activity calls are given as the source filed them. Unless noted, no rule for the calls is given here.

How the values were obtained:
[1] = tested on: XIP peptide (Xip251-270) binding; experiment: XIP fragment 251-270 binding compounds – biochemical, small-molecule microarray, fluorescence 635/667 nm, 0.1 µg/mL protein, primary screen (AID 1182); conditions: fluorescent protein binding, 635 nm, higher = more signal, called active from +8 up or from −8 down
XIP peptide (Xip251-270) = experiment: compounds binding XIP fragment 251-270 – biochemical, small-molecule microarray, fluorescence 635/667 nm, 0.5 µg/mL protein, primary screen (AID 1183); conditions: fluorescence 635 nm, higher = more signal
[2] = blood-stage malaria parasite viability loss – strain 3D7, DAPI fluorescence, 100 nL, primary screen (AID 1184);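 also: parasites grown inside human red blood cells in medium with human serum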; conditions: P. falciparum 3D7 growth, 3 d, higher = more signal
[3] = molecular target: Homeobox protein Hox-A13 (Mus musculus) (UniProt Q62424); experiment: disruptors of Hoxa13 oligonucleotide interaction – biochemical, fluorescence polarization, labeled oligonucleotide, primary screen (AID 1185); conditions: Hoxa13:DNA binding, 15 min, higher = more signal, called active from +8 up or from −8 down
[4] = blockers of DNA damage checkpoint Chk1 activation – imaging, HeLa, hydroxyurea, phospho-Chk1 antibody, percent positive cells, primary screen (AID 1186); conditions: hydroxyurea-induced phospho-Chk1 immunofluorescence imaging, higher = more signal
[5] = blockers of DNA damage checkpoint Chk1 activation – imaging, HeLa, hydroxyurea, phospho-Chk1 nuclear intensity, primary screen (AID 1187); conditions: hydroxyurea-induced phospho-Chk1 immunofluorescence imaging, higher = more signal

Homeobox protein Hox-A13 (Mus musculus), sequence (Q62424 whole entry, looked up): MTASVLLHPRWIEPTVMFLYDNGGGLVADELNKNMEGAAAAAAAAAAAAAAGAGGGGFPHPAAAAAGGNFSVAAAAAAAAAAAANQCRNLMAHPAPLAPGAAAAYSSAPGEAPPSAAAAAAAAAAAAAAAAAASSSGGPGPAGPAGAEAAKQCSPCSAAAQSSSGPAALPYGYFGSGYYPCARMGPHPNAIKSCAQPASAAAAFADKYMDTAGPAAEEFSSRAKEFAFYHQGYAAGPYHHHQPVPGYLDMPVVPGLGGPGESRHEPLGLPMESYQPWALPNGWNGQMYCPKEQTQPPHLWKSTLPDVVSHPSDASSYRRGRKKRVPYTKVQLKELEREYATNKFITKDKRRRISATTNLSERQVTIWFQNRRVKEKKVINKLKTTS

Structure (SMILES)	composite z-score [1]	composite z-score (XIP peptide (Xip251-270))	z-score [2]	z-score [3]	z-score [4]	z-score [5]
COC(=O)C(CC#Cc1ccc2c(c1)[C@]1(C(=O)N2)[C@H](C(=O)N2CCN(c3ncccn3)CC2)[C@H]2C(=O)O[C@H](c3ccccc3)[C@H](c3ccccc3)N2[C@@H]1c1ccc(O)cc1)C(=O)OC	0.959 (inactive)	0.782	-2.28	-2.37 (inactive)	-0.413 (inactive)	-1.02 (inactive)
CC(C)c1ccc(NN2C(C(O)C3CCCCC3)C=CC3C(=O)N(c4ccccc4)C(=O)C32)cc1 (configuration not stated)	0.668 (inactive)	0.788	0.142	-2.78 (inactive)	0.333 (inactive)	-0.566 (inactive)
C=CC[C@H](OC(=O)Nc1ccc(SC)cc1)c1ccc(O)c(F)c1	1.07 (inactive)	-0.193	-0.249	-0.845 (inactive)	0.355 (inactive)	0.417 (inactive)
Cc1ccc(S(=O)(=O)N2[C@@H](c3ccccc3)C(C(=O)O)=C[C@H]2C(C)(C)C)cc1	1.11 (inactive)	0.792	-1.04	-5.12 (inactive)	0.694 (inactive)	0.0696 (inactive)
C=C(COC)C(=O)CC[C@H](OC(C)=O)c1ccc(CO)o1	-0.153 (inactive)	0.626	-0.689	-4.72 (inactive)	-0.707 (inactive)	-0.842 (inactive)
COC(=O)[C@]1(Cc2ccccc2CN=[N+]=[N-])N=C(c2ccc(OCCCO)cc2)O[C@@H]1c1ccccc1N=[N+]=[N-]	0.0771 (inactive)	0.724	-2.04	0.381 (inactive)	-0.485 (inactive)	-0.543 (inactive)
N#Cc1ccc(NN2C(C(O)c3ccc(B(O)O)cc3)C=CC3CN(c4ccccc4)C(=O)C32)cc1 (configuration not stated)	-0.0004 (inactive)	0.658	-0.0223	-2.55 (inactive)	-1.03 (inactive)	-0.622 (inactive)
CC(C)N1C(=O)[C@@]2(Cc3ccccc31)c1ccccc1C(=O)N(Cc1ccccc1C(F)(F)F)[C@H]2c1ccc(CO)cc1	-0.0547 (inactive)	0.471	-0.35	-0.791 (inactive)	0.0153 (inactive)	-0.0497 (inactive)
COc1cccc(C)c1NC(=O)O[C@H]1[C@H](OC(=O)Nc2ccccc2-c2ccccc2)[C@@H](OC(=O)Nc2ccccc2-c2ccccc2)[C@@H](OC)O[C@@H]1CO	1.22 (inactive)	0.89	-2.26	-3.57 (inactive)	0.609 (inactive)	0.604 (inactive)
C=C(/C=C\CNS(=O)(=O)c1ccc(C)cc1)[C@H](O)[C@H]1CCCN1S(=O)(=O)c1ccccc1[N+](=O)[O-]	-0.167 (inactive)	-0.167	-1.8	-5.5 (inactive)	-0.225 (inactive)	0.161 (inactive)
O=C1NC(=O)C2C1C=CC(C(O)C(c1ccccc1)c1ccccc1)N2Nc1ccccn1 (configuration not stated)	0.21 (inactive)	0.797	-0.315	-5.58 (inactive)	-0.12 (inactive)	-0.319 (inactive)
C=C(C(=O)CC[C@H](OC(=O)c1ccccc1-c1ccccc1C(=O)O)c1ccc(OCCO)cc1)C(C)C	0.0052 (inactive)	0.569	-2.71	-6.36 (inactive)	-0.0593 (inactive)	-0.326 (inactive)
O=C(CS)NCCCCCCNC(=O)[C@H]1C[C@H]2C(=O)NCC(=O)N2[C@H]1c1cccc(OCCO)c1	0.419 (inactive)	0.702	-1.34	-2.25 (inactive)	-0.321 (inactive)	-0.529 (inactive)
COc1c(C)cc(-c2nc(-c3ccccc3)c3c(c2C)CO[Si]3(C(C)C)C(C)C)cc1C	0.412 (inactive)	-0.487	-2.79	-0.848 (inactive)	0.157 (inactive)	0.0254 (inactive)
COC(=O)[C@@]1(Cc2ccc(F)cc2)[C@H]2c3cc(C(=O)N4CCCC4)n(Cc4ccc(OC(F)(F)F)cc4)c3C[C@H]2CN1C(=O)c1ccccc1	0.124 (inactive)	0.267	0.096	-3.8 (inactive)	1.06 (inactive)	0.639 (inactive)
CC[C@@H]1C=C(C(=O)O)[C@H](c2cccc(Cl)c2)N1S(=O)(=O)c1ccc(C)cc1	0.415 (inactive)	0.141	1.85	-3.71 (inactive)	0.198 (inactive)	-0.141 (inactive)

Structure (SMILES)	composite z-score [1]	composite z-score (XIP peptide (Xip251-270))	z-score [2]	z-score [3]	z-score [4]	z-score [5]
C[N+](C)(C)CCCC[C@@H]1NC(=O)[C@H]2C[C@@H](C(=O)NCCCCCN)[C@@H](c3ccc(O)cc3)N2C1=O	0.528 (inactive)	0.69	0.435	-1.12 (inactive)	0.932 (inactive)	0.79 (inactive)
O=C1C2C=CC(C(O)C3CCCCC3)N(Nc3ccccc3F)C2C(=O)N1c1ccccc1 (configuration not stated)	0.352 (inactive)	0.738	-0.193	0.182 (inactive)	0.0253 (inactive)	0.0942 (inactive)
COc1ccc(CCNC(=O)[C@@H]2c3ccccc3C(=O)N(C(C)C)[C@H]2c2ccc(CO)cc2)cc1	-0.343 (inactive)	-0.898	1.13	-2.13 (inactive)	-0.182 (inactive)	-0.238 (inactive)
O=C1C2C=CC(C(O)C(c3ccccc3)c3ccccc3)N(Nc3ccccc3F)C2C(=O)N1c1ccccc1 (configuration not stated)	0.814 (inactive)	0.768	-0.373	-2.65 (inactive)	0.837 (inactive)	0.29 (inactive)
Cc1ccc(S[C@]2(C(=O)NC(C)C)CC(=O)N(Cc3ccccc3)[C@@H]2c2ccc(CO)cc2)cc1	1.13 (inactive)	0.123	0.14	-1.54 (inactive)	-0.412 (inactive)	-0.32 (inactive)
C[N+](C)(C)CCCC[C@@H]1NC(=O)[C@H]2C[C@@H](C(=O)O)[C@@H](c3ccc(O)cc3)N2C1=O	0.154 (inactive)	0.274	0.115	-1.42 (inactive)	-0.349 (inactive)	-0.313 (inactive)
COc1ccc([Si](C)(C)[C@@H]2[C@@H](CC(=O)N3CCC[C@H]3CO)O[C@]3(C(=O)N(Cc4cccc(N5C(=O)c6cccc7cccc5c67)c4)c4ccccc43)[C@H]2C)cc1	3.7 (inactive)	0.703	-2.1	-2.34 (inactive)	-0.798 (inactive)	-0.489 (inactive)
C=CCNC(=O)[C@H]1[C@@H]2C(=O)O[C@@H](c3ccccc3)[C@@H](c3ccccc3)N2[C@@H](c2ccc(OCCO)cc2)[C@]12C(=O)N(C(=O)OCCOC)c1ccc(C#CCC(C(=O)OC)C(=O)OC)cc12	0.275 (inactive)	0.734	-1.82	-0.253 (inactive)	0.338 (inactive)	0.475 (inactive)
COc1ccc(C(O)C2C=CC3C(=O)N(c4ccccc4)C(=O)C3N2Nc2ccccc2F)c2ccccc12 (configuration not stated)	1.56 (inactive)	0.795	0.482	-3.14 (inactive)	0.0395 (inactive)	-0.3 (inactive)
O=C1O[C@H](c2ccccc2)[C@H](c2ccccc2)N2[C@H]1[C@@H](C(=O)N1CCCCCCC1)[C@]1(C(=O)Nc3ccc(C#CCCO)cc31)[C@H]2c1ccc(O)cc1	4.41 (inactive)	0.976	-0.189	1.85 (inactive)	-0.323 (inactive)	-0.279 (inactive)
COc1ccc([Si](C)(C)[C@H]2[C@H](CC(=O)N3CCC[C@H]3CO)O[C@@]3(C(=O)N(Cc4cccc(N5CCCCC5=O)c4)c4ccccc43)[C@@H]2C)cc1	2.57 (inactive)	0.714	-1.33	-3.23 (inactive)	-0.319 (inactive)	0.519 (inactive)
COC(=O)[C@@]1(Cc2ccc(F)cc2)[C@H]2c3cc(C(=O)N4CCCC4)n(CCSCCO)c3C[C@H]2CN1C(=O)c1ccccc1	0.159 (inactive)	-0.279	-1.41	-4.82 (inactive)	0.685 (inactive)	0.827 (inactive)
C#CCN(C(=O)OC(C)(C)C)[C@H](CO)c1ccccc1	-0.235 (inactive)	-0.182	-0.333	-3.85 (inactive)	-0.306 (inactive)	-0.368 (inactive)
COc1ccc([Si](C)(C)[C@H]2[C@H](CC(=O)N(CCO)Cc3ccccc3)O[C@@]3(C(=O)N(c4ccccc4)c4ccccc43)[C@@H]2C)cc1	-0.372 (inactive)	0.342	-2.62	-5.46 (inactive)	-0.807 (inactive)	-0.763 (inactive)
Cc1ccc(N2C(=O)c3ccccc3[C@@H](C(=O)NCCN3CCOCC3)[C@@H]2c2ccc(CO)cc2)nc1	0.0616 (inactive)	0.669	1.41	-1.67 (inactive)	0.0197 (inactive)	0.274 (inactive)
O=C1O[C@H](c2ccccc2)[C@H](c2ccccc2)N2[C@H]1[C@@H](C(=O)N1CCN(c3ncccn3)CC1)[C@]1(C(=O)Nc3ccc(C#CC4(O)CCCCCC4)cc31)[C@H]2c1ccc(O)cc1	1.48 (inactive)	0.817	-0.797	-1.28 (inactive)	-0.168 (inactive)	-0.101 (inactive)
